# Experimental data as given in PubChem BioAssay (EPA / NIEHS).
# Inconclusive results are not listed. The source holds several records for some structures; these can differ, active in one and inactive in another. Active and inactive are the calls of the source. How the source made its calls, unless noted: active means hit-call score of the fitted dose curve at least 0.9, where 1 is the maximum; inactive means score below 0.9.
# Key:
# [1] = ATG_Hpa5_TRANS: Attagene TRANS-FACTORIAL HepG2 Assay for human GAL4-Hpa5 Hepatocyte Transcription Factor Basal Promoter (AID 2282975; active means hit-call score of the fitted dose curve at least 0.9, where 1 is the maximum;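 further: hits are increases in reporter mRNA over DMSO baseline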); conditions: HepG2 Attagene GAL4-Hpa5 transcription reporter
# Summary of the method: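 Basal-promoter GAL4 background control within the HepG2 trans-factorial panel of transiently transfected reporter units. Reporter mRNA is measured 24 h after dosing by RT-PCR and capillary electrophoresis, fitted for gain of signal versus DMSO.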
# [2] = ATG_GAL4_TRANS: Attagene TRANS-FACTORIAL HepG2 Assay for GAL4 (Internal Marker) (AID 2282976; active means hit-call score of the fitted dose curve at least 0.9, where 1 is the maximum); conditions: HepG2 Attagene TRANS GAL4 internal marker reporter
# Summary of the method: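 First, HepG2 cells were transfected with reporter units under GAL4-UAS control. Next, they were treated with chemical for 24 h. Finally, RNA was reverse-transcribed, PCR-amplified, FAM-labelled and resolved by capillary electrophoresis, with induction scored against DMSO.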
# [3] = target: Estrogen-related receptor gamma (Homo sapiens) (UniProt P62508); experiment: ATG_ERRg_TRANS: Attagene TRANS-FACTORIAL HepG2 Assay for human Estrogen-Related Receptor gamma (ERRg) (AID 2282977; active means hit-call score of the fitted dose curve at least 0.9, where 1 is the maximum;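 further: hits increase reporter signal over DMSO so potencies reflect activators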); conditions: HepG2 Attagene TRANS reporter, ERRg transactivation
# Summary of the method: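 Transient HepG2 transfectants, 24 h compound exposure, GAL4-UAS reporter mRNA by RT-PCR/6-FAM labelling/capillary electrophoresis; positive direction vs DMSO.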
# [4] = target: Bile acid receptor (Homo sapiens) (UniProt Q96RI1); experiment: ATG_FXR_TRANS: Attagene TRANS-FACTORIAL HepG2 Assay for Farnesoid X Receptor (FXR) (AID 2282979; active means hit-call score of the fitted dose curve at least 0.9, where 1 is the maximum;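 further: hits raise reporter mRNA above DMSO so AC50 marks FXR activation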); conditions: HepG2 Attagene TRANS FXR-GAL4 reporter transcription
# Chain of Bile acid receptor (Homo sapiens) (Q96RI1 whole entry, looked up, the tested form may be a part): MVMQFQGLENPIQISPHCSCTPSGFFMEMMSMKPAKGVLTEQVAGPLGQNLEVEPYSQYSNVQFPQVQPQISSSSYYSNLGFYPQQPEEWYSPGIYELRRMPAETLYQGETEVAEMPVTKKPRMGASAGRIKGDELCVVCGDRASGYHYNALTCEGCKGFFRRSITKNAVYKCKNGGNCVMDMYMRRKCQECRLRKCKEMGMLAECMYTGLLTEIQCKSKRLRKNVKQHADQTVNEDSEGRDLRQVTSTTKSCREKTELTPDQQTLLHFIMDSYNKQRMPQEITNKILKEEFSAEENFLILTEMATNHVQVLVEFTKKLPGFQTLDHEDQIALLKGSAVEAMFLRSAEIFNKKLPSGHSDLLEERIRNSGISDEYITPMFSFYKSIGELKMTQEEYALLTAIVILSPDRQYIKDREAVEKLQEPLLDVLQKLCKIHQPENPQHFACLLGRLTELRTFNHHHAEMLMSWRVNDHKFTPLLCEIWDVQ
# Summary of the method: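 Transient transfection of HepG2 with multiplexed GAL4-UAS reporter units; exogenous FXR-GAL4 chimera. Dose 24 h → TriZol RNA → oligo(dT) RT → PCR, 6-FAM primer extension, HpaI cut → CE. Gain vs DMSO.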
# [5] = target: Hepatocyte nuclear factor 4-alpha (Homo sapiens) (UniProt P41235); experiment: ATG_HNF4a_TRANS: Attagene TRANS-FACTORIAL HepG2 Assay for human Hepatocyte Nuclear Factor 4 alpha (HNF4a) (AID 2282982; active means hit-call score of the fitted dose curve at least 0.9, where 1 is the maximum); conditions: HepG2 HNF4a transactivation reporter, mRNA readout
# Chain of Hepatocyte nuclear factor 4-alpha (Homo sapiens) (P41235 whole entry, looked up, the tested form may be a part): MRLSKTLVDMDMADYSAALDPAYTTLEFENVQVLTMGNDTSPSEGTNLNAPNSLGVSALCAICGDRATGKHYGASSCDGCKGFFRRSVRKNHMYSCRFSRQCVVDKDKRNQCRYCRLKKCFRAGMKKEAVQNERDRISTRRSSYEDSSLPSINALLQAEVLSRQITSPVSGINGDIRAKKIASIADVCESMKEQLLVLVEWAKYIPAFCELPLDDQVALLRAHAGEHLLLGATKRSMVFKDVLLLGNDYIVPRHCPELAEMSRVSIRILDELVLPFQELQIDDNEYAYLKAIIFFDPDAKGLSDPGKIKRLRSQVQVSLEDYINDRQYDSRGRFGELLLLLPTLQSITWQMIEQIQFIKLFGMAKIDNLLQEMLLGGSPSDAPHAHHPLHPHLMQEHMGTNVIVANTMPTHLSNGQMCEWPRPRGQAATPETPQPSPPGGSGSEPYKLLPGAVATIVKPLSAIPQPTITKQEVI
# Summary of the method: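 HepG2 cells transiently transfected with multiplexed GAL4-UAS reporter units responsive to chimeric NR-GAL4 proteins; compound exposure 24 h. Reporter mRNA quantified by RT-PCR, 6-FAM labelling, HpaI digestion and capillary electrophoresis; gain of signal versus DMSO baseline.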
# [6] = ATG_M_06_TRANS: Attagene TRANS-FACTORIAL HepG2 Assay for M06 Transcription Factor (Internal Marker) (AID 2282983; active means hit-call score of the fitted dose curve at least 0.9, where 1 is the maximum;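 further: reporter transcript level by RT-PCR then capillary electrophoresis fluorescence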); conditions: HepG2 Attagene TRANS M06 internal marker reporter
# Summary of the method: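 Transfect HepG2 with MRTUs → dose compounds 24 h → isolate RNA, oligo(dT) RT → PCR with reporter primers → 6-FAM primer extension → HpaI digest → CE fragment analysis. Positive direction vs DMSO.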
# [7] = target: Nuclear receptor subfamily 4 group A member 2 (Homo sapiens) (UniProt P43354); experiment: ATG_NURR1_TRANS: Attagene TRANS-FACTORIAL HepG2 Assay for human Nuclear Receptor Related Protein 1 (NURR1) (AID 2282985; active means hit-call score of the fitted dose curve at least 0.9, where 1 is the maximum); conditions: HepG2 Attagene TRANS reporter, mRNA readout
# Chain of Nuclear receptor subfamily 4 group A member 2 (Homo sapiens) (P43354 whole entry, looked up, the tested form may be a part): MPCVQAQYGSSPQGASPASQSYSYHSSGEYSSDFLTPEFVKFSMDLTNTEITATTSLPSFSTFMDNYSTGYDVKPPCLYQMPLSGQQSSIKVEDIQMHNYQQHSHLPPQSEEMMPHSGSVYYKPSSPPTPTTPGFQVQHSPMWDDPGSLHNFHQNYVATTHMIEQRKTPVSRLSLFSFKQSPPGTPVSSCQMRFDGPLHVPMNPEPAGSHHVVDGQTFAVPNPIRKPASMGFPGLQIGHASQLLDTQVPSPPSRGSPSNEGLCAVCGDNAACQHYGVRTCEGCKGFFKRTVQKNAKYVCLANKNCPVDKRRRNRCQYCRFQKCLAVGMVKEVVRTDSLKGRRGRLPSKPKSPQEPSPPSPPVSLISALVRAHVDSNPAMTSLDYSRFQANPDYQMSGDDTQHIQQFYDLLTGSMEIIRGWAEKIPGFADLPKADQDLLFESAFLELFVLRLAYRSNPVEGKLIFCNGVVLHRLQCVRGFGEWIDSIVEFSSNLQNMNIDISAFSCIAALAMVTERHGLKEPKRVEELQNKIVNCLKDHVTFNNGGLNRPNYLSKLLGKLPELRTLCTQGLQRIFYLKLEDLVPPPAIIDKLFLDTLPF
# Summary of the method: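 HepG2 cells transiently transfected with GAL4-UAS reporter units and chimeric NR-Gal4 constructs; chemical exposure 24 h. Reporter mRNA quantified by RT-PCR, fluorescent labelling and capillary electrophoresis; gain of signal fitted relative to DMSO baseline.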
# [8] = target: Transcriptional activator Myb (Homo sapiens) (UniProt P10242); experiment: ATG_Myb_CIS: Attagene CIS-FACTORIAL HepG2 Assay for human Myeloblastosis (Myb) Proto-Oncogene Transcription Factor (AID 2282986); conditions: HepG2 Attagene CIS-FACTORIAL Myb reporter transcription; actives raise or lower the signal
# Chain of Transcriptional activator Myb (Homo sapiens) (P10242 whole entry, looked up): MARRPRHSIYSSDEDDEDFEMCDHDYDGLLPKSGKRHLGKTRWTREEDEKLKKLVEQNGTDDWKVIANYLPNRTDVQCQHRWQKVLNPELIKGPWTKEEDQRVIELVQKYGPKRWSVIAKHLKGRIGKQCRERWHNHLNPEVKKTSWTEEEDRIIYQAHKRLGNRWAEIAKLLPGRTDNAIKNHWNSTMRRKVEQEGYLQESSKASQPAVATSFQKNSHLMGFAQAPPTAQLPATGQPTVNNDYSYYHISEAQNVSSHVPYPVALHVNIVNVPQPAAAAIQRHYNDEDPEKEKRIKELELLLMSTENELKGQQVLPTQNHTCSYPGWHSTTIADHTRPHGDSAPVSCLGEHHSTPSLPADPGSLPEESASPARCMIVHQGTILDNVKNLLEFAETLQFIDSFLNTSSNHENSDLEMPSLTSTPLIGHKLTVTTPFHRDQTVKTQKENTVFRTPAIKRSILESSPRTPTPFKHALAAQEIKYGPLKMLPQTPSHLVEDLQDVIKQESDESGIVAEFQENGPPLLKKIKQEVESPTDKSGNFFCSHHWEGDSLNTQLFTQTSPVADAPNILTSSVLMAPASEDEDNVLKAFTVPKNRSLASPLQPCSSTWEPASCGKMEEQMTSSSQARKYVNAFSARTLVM
# Summary of the method: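 Multiplexed cis-reporter system in HepG2: transient transfection, 24 h treatment, mRNA readout by RT-PCR and capillary electrophoresis. Both increases and decreases are scored versus DMSO negative control.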
# [9] = ATG_NFI_CIS: Attagene CIS-FACTORIAL HepG2 Assay for human Nuclear Factor I (NFI) (AID 2282989); conditions: HepG2 cis-regulatory reporter, NFI response element transcription; actives raise or lower the signal
# Summary of the method: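 After transient transfection of HepG2 with cis-promoter reporter constructs and 24 h dosing, RNA is reverse-transcribed, amplified, 6-FAM end-labelled and HpaI-digested before capillary analysis. Bidirectional curve fitting against DMSO.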
# [10] = target: Myc proto-oncogene protein (Homo sapiens) (UniProt P01106); experiment: ATG_Myc_CIS: Attagene CIS-FACTORIAL HepG2 Assay for human Myelocytomatosis (Myc) Proto-Oncogene Transcription Factor (AID 2282990); conditions: HepG2, Attagene cis-reporter transcription factor activity; actives raise or lower the signal
# Chain of Myc proto-oncogene protein (Homo sapiens) (P01106 whole entry, looked up): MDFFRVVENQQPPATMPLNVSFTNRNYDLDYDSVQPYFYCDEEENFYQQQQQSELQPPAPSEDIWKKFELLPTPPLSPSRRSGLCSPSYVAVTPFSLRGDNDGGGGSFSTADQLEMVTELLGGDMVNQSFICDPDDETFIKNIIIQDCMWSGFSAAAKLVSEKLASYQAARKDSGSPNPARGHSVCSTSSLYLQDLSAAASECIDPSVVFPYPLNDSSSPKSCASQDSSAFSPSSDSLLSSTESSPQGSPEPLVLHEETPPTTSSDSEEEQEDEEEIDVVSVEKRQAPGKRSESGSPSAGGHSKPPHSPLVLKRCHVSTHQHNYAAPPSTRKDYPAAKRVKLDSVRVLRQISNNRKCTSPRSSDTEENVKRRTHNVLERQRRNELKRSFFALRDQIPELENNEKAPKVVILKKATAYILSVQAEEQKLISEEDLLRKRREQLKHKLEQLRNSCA
# Summary of the method: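 DMSO-normalised, bidirectionally fitted reporter mRNA signal. HepG2 cells transfected with cis reporter constructs, treated 24 h; transcripts detected by RT-PCR, 6-FAM primer extension and CE.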
# [11] = ATG_NRF2_ARE_CIS: Attagene CIS-FACTORIAL HepG2 Assay for human Nuclear Factor Erythroid 2 Related Factor 2 (NFR2) response to Antioxidant Response Elements (ARE) (AID 2282992); conditions: HepG2 Attagene ARE/NRF2 reporter, transcription factor activity; actives raise or lower the signal
# Summary of the method: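 Cis-factorial assay: transfected HepG2 reporter library, 24 h dosing, mRNA readout via RT-PCR/CE; DMSO-referenced bidirectional analysis.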
# [12] = ATG_Oct_MLP_CIS: Attagene CIS-FACTORIAL HepG2 Assay for human Octamer-Binding Transcription Factor (Oct) (AID 2282993); conditions: HepG2 Attagene cis-factorial Oct reporter, mRNA; actives raise or lower the signal
# Summary of the method: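 Cells of the HepG2 line express promoter-controlled reporter sequences whose mRNA levels, after 24 h treatment, are measured by RT-PCR and capillary electrophoresis. Increases and decreases are scored relative to DMSO.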
# [13] = target: Cellular tumor antigen p53 (Homo sapiens) (UniProt P04637); experiment: ATG_p53_CIS: Attagene CIS-FACTORIAL HepG2 Assay for human p53 Transcription Factor (AID 2282994); conditions: HepG2 p53 cis-element reporter, Attagene mRNA; actives raise or lower the signal
# Chain of Cellular tumor antigen p53 (Homo sapiens) (P04637 whole entry, looked up): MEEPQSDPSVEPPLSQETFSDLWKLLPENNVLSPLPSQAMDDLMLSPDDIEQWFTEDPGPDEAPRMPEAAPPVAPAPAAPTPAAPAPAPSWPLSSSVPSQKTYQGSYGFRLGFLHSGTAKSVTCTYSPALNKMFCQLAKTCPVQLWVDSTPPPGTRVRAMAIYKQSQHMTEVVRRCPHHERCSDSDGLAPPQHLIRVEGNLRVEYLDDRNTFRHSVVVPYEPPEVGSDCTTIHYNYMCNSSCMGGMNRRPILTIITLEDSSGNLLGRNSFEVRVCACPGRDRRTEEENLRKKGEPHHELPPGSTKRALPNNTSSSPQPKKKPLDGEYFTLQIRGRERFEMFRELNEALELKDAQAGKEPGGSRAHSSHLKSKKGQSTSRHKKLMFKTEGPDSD
# Summary of the method: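 Using HepG2 hepatoma cells carrying cis-acting multiplexed reporters, mRNA induction is detected after a 24 h exposure. Gain- and loss-of-signal responses are fitted relative to DMSO-treated cells.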
# [14] = BSK_3C_TissueFactor: BioMAP Diversity Plus: 3C Assay for Tissue Factor Biomarker Activity (AID 2282997); conditions: BioMAP 3C HUVEC, tissue factor biomarker readout; actives raise or lower the signal
# Summary of the method: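 ELISA read-out of Tissue Factor levels on human umbilical vein endothelium collected 24 h after chemical dosing. Gain or loss of signal was fitted relative to DMSO.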
# [15] = BSK_3C_uPAR: BioMAP Diversity Plus: 3C Assay for Urokinase-type plasminogen activator receptor (uPAR) Biomarker Activity (AID 2282998); conditions: BioMAP 3C HUVEC, uPAR biomarker ELISA; actives raise or lower the signal
# Summary of the method: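 Endothelial primary cells of human umbilical vein origin received test chemical; 24 h later uPAR was assayed by ELISA. Fitting was bidirectional, DMSO as negative control.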
# [16] = target: Glucocorticoid receptor (Homo sapiens) (UniProt P04150); experiment: ATG_GR_TRANS: Attagene TRANS-FACTORIAL HepG2 Assay for human Glucocorticoid Receptor (GR) (AID 2282978; active means hit-call score of the fitted dose curve at least 0.9, where 1 is the maximum;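 further: activators score as hits since higher reporter transcript over DMSO is fitted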); conditions: HepG2 Attagene TRANS GR reporter, mRNA transcription
# Chain of Glucocorticoid receptor (Homo sapiens) (P04150 whole entry, looked up, the tested form may be a part): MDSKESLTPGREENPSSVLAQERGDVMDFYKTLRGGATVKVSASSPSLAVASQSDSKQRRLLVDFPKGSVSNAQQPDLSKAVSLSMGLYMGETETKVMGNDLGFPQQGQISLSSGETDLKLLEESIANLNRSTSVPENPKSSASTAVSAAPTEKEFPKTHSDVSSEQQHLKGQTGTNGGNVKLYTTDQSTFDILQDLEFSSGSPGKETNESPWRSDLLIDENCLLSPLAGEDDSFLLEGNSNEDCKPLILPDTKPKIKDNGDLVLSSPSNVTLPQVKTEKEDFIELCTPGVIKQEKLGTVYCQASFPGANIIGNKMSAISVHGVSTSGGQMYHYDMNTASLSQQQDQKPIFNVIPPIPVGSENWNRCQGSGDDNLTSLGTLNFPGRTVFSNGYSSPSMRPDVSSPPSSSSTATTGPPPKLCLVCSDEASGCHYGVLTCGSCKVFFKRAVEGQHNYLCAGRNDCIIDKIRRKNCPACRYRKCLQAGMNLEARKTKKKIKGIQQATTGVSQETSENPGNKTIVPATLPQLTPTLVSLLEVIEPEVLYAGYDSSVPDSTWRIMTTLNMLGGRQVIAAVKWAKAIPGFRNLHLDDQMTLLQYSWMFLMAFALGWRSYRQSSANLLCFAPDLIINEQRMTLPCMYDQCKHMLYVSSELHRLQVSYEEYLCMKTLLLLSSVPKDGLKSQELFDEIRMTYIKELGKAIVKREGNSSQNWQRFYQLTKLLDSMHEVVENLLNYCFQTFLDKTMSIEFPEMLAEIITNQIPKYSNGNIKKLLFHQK
# Summary of the method: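 HepG2 transient transfection, multiple reporter units, GAL4-UAS under NR-GAL4 chimera control. 24 h treatment. Reporter mRNA by RT-PCR/CE fluorescence, DMSO as negative control.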
# [17] = target: Oxysterols receptor LXR-alpha (Homo sapiens) (UniProt Q13133); experiment: ATG_LXRa_TRANS: Attagene TRANS-FACTORIAL HepG2 Assay for human Liver X Receptor alpha (LXRa) (AID 2282980; active means hit-call score of the fitted dose curve at least 0.9, where 1 is the maximum); conditions: HepG2 Attagene TRANS reporter, LXRa transactivation
# Chain of Oxysterols receptor LXR-alpha (Homo sapiens) (Q13133 whole entry, looked up, the tested form may be a part): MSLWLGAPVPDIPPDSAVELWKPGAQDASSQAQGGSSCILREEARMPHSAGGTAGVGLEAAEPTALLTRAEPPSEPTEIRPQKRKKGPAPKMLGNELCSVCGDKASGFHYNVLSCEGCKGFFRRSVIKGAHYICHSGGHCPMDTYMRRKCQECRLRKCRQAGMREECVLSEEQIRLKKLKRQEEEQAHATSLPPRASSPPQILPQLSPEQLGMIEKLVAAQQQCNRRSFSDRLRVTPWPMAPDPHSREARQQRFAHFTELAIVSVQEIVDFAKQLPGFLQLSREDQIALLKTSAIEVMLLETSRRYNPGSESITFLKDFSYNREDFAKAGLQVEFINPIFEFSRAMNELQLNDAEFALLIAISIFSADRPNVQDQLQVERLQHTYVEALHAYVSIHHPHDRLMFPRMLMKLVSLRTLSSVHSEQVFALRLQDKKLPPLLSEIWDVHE
# Summary of the method: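 Transfect HepG2 with GAL4-UAS multiplex reporter constructs (TRANS format, chimeric receptor-GAL4); treat 24 h; extract RNA, reverse-transcribe, PCR-amplify, FAM-label, HpaI-digest; resolve fragments by capillary electrophoresis. Upward response vs DMSO.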
# [18] = target: Oxysterols receptor LXR-beta (Homo sapiens) (UniProt P55055); experiment: ATG_LXRb_TRANS: Attagene TRANS-FACTORIAL HepG2 Assay for human Liver X Receptor beta (LXRb) (AID 2282981; active means hit-call score of the fitted dose curve at least 0.9, where 1 is the maximum); conditions: HepG2 Attagene TRANS GAL4-LXRb reporter, mRNA
# Chain of Oxysterols receptor LXR-beta (Homo sapiens) (P55055 whole entry, looked up, the tested form may be a part): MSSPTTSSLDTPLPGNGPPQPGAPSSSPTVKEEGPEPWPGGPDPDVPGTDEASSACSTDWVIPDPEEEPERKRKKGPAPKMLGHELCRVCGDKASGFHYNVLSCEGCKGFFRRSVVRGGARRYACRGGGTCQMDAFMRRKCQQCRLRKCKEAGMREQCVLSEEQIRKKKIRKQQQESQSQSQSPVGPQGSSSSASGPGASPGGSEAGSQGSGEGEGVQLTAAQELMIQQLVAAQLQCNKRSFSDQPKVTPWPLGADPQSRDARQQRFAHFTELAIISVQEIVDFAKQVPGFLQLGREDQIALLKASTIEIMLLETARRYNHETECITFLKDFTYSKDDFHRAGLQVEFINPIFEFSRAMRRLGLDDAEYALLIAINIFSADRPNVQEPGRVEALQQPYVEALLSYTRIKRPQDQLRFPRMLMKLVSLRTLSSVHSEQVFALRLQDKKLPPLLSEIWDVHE
# Summary of the method: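 HepG2 cells transiently transfected with multiple reporter transcription units carrying chimeric NR-Gal4 proteins acting on GAL4-UAS reporters; compound exposure 24 h. Reporter mRNA quantified by RT-PCR, 6-FAM labelling, HpaI digestion and capillary electrophoresis; gain of signal versus DMSO.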
# [19] = ATG_NF_kB_CIS: Attagene CIS-FACTORIAL HepG2 Assay for human Nuclear Factor Kappa B (NF-kB) (AID 2282991); conditions: HepG2 Attagene cis-factorial NF-kB reporter mRNA; actives raise or lower the signal
# Summary of the method: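 After 24 h compound incubation, transfected HepG2 cells yield total RNA; reporter cDNA is PCR-amplified, end-labelled with 6-FAM, HpaI-digested and analysed on a genetic analyser. Endogenous factor activity, DMSO-referenced bidirectional fit.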
# [20] = target: Nuclear respiratory factor 1 (Homo sapiens) (UniProt Q16656); experiment: ATG_NRF1_CIS: Attagene CIS-FACTORIAL HepG2 Assay for human Nuclear Respiratory Factor 1 (NRF1) Orphan Gene (AID 2282987); conditions: HepG2 NRF1 cis-element reporter, Attagene multiplex; actives raise or lower the signal
# Summary of the method: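 Endogenous factor activity was captured via cis-element-driven reporter transcripts in HepG2 cells. Following 24 h chemical treatment, transcripts were quantified by RT-PCR and capillary electrophoresis.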
structure (smiles),measurement,setting,value
CCCN(CCOc1c(Cl)cc(Cl)cc1Cl)C(=O)n1ccnc1,outcome,[1],inactive
same,outcome,[2],inactive
same,outcome,[3],inactive
same,outcome,[4],inactive
same,outcome,[5],inactive
same,outcome,[6],inactive
same,outcome,[7],inactive
same,outcome,[8],inactive
same,outcome,[9],inactive
same,outcome,[10],inactive
same,AC50,[11],4.52 µM (active)
same,outcome,[11],inactive
same,AC50,[12],11.1 µM (active)
same,outcome,[12],inactive
same,outcome,[13],inactive
same,outcome,[14],inactive
same,outcome,[15],inactive
COc1nn(CSP(=S)(OC)OC)c(=O)s1,outcome,[1],inactive
same,outcome,[16],inactive
same,outcome,[4],inactive
same,outcome,[17],inactive
same,outcome,[18],inactive
same,outcome,[6],inactive
same,outcome,[8],inactive
same,outcome,[9],inactive
same,outcome,[10],inactive
same,outcome,[19],inactive
same,AC50,[11],23.4 µM (active)
same,AC50,[12],18 µM (active)
same,outcome,[13],inactive
same,outcome,[14],inactive
same,outcome,[15],inactive
C#CCN1C(=O)COc2cc(F)c(N3C(=O)C4=C(CCCC4)C3=O)cc21,outcome,[1],inactive
same,outcome,[16],inactive
same,outcome,[17],inactive
same,outcome,[18],inactive
same,outcome,[5],inactive
same,outcome,[7],inactive
same,outcome,[8],inactive
same,outcome,[20],inactive
same,outcome,[9],inactive
same,outcome,[10],inactive
same,outcome,[19],inactive
same,AC50,[11],40.4 µM (active)
same,outcome,[12],inactive
same,outcome,[14],inactive
same,outcome,[15],inactive
